Bioassay records (PubChem BioAssay)
Rows were chosen to be rich in hits. Some 7.4% of all compounds tested hit in one or more screens of this group.
ELG1 genotox – genotoxicity induction in ELG1-luciferase HEK293T cells; Potency, µM (doses to about 46 µM), inactives show at the highest dose activity change, positive = activation, actives largely listed as activators; 330,000 compounds, 1.3% hits; HEK293T ELG1-luciferase reporter, luminescence, 16 h; AID 504466; also: % of control where 0% means no effect; nearly all actives have a fitted effect of over 60% in size
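After overnight (16 hr) compound treatment at 37 °C, ELG1-luciferase HEK293T cells were lysed with ONE-Glo; luminescence quantified 30 min later at room temperature.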
FLuc counter – firefly luciferase modulation, counter-screen for miR-21 project; P08659; purified FLuc, Km substrates, luminescence inhibition; Potency, µM (series often up to 57.5 µM), inactives show top-dose activity change, negative = inhibition, usual class: inhibitors; 360,000 compounds, 6.9% hits; AID 588342;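 also: plate controls were vehicle for no effect and reference inhibitor for full effect; nearly all actives have a fitted effect of over 55% in size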
Target sequence (P08659 whole entry, looked up): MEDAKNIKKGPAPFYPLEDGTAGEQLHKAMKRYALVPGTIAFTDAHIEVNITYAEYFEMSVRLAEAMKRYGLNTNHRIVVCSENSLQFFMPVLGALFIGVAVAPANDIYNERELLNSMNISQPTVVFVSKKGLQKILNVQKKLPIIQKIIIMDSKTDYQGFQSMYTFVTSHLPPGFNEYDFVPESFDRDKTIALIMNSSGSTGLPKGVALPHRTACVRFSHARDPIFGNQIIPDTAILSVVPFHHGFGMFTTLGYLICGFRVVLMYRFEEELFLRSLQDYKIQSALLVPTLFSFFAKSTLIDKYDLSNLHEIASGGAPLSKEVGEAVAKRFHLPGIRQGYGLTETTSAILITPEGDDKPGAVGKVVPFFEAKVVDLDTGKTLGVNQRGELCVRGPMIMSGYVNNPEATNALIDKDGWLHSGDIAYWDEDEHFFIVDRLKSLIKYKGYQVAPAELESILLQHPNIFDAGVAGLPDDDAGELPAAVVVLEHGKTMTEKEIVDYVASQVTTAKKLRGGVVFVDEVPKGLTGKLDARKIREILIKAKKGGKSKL
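Biochemical qHTS of compounds, final roughly 60 µM downward over six points, against 10 nM purified firefly luciferase using Km concentrations of substrates (10 uM D-luciferin, 10 uM ATP) in Tris acetate pH 7.5 buffer; luminescence output.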
Rab9 promoter act – activators of Rab9 promoter; Huh7 Rab9 promoter-luciferase reporter, luminescence, 24 h; 320,000 compounds, 2.8% hits; Potency, µM (doses to about 9.22 µM), inactives show top-dose activation, negative = inhibition, actives largely listed as activators; also: % of control where 0% means no effect; nearly all actives have a fitted effect of over 60% in size
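Quantitative HTS format; Huh7 Rab9-luciferase reporter cells (1500/well) receive compound 2 h post-plating, incubate 24 h at 37 °C, then get luciferase reagent for 10 min before luminescence reading.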
SMN2 splice up – increases expression of the SMN2 splice variant; HEK293 SMN2-luciferase splicing reporter, luminescence, 30-36 h; 210,000 compounds, 2.8% hits; Potency, µM (highest dose often 46.1 µM), for inactives: at the top dose activity change, positive = activation, actives largely listed as activators; also: % of control where 0% means no effect; nearly all actives have a fitted effect of over 55% in size
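qHTS luciferase splicing reporter: luminescence rises when SMN2 exon 7 is included in transfected HEK293 cells. Compound exposure lasted 30-36 h at 37C, with 4.5 mM final sodium butyrate as control, followed by a ONE-Glo read.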
NPC1 prom act – NPC1 promoter activation; 320,000 compounds, 2.4% hits; AID 485313; Potency, µM (series often up to 9.22 µM), without a hit: top-dose activation, most hits filed as activators; Huh7 NPC1 promoter luciferase reporter, 24 h; also: % of control where 0% means no effect; nearly all actives have a fitted effect of over 60% in size
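Readout is luciferase luminescence, reflecting NPC1 promoter activation in stably transfected Huh7 cells after 24 h compound exposure at 37 °C in reduced-serum medium with 10% FBS.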
Numbers without * were called inactive; ? = inconclusive; nt = no result shown; [ ] = another dose, or the depositor's remark. Calls follow the shape of the dose curve; as a rule, active = well fitted curve in the direction sought with a large enough effect; inconclusive = small, poorly fitted or top-dose-only effect, or another doubt; inactive = no such curve, though single readings can be large; an effect the other way counts as inactive or inconclusive. Potency is read from the fitted curve at half-maximal effect.

SMILES	ELG1 genotox	FLuc counter	Rab9 promoter act	SMN2 splice up	NPC1 prom act
CCCCc1ccc(NC(=O)Cn2cnc3c(oc4ccccc43)c2=O)cc1	nt	4%	nt	nt	nt
Cc1cccc(NC(=S)NNC(=O)c2sccc2C)c1	?	15µM*	?	-13%	1%
COCc1nn2c(N)c(C#N)cnc2c1-c1ccccc1	18%	13µM*	-1%	29%	-2%
Nc1nc2n(n1)C(c1ccc(F)cc1)CC(c1ccc(F)cc1)N2 (stereo not drawn)	1%	1%	6%	nt	-6%
NC(=O)NOCc1ccccc1F	4%	4%	-2%	nt	-1%
N#Cc1ccc(OC(=O)c2cc(-c3ccc4c(c3)OCCO4)on2)cc1	nt	21µM*	nt	nt	nt
COc1ccc(C(C)=O)cc1CSc1ccc(S(=O)(=O)N2CCCCC2)cn1	-3%	nt	4%	nt	-1%
Cc1cc(=O)oc2cc(OCC(=O)Nc3cccc(S(=O)(=O)N(C)C)c3)ccc12	3%	4%	-8%	5%	-4%
Cc1ccc(C)c(S(=O)(=O)N/N=C/c2ccc(N3CCOCC3)cc2)c1	-2%	1%	1%	nt	-1%
COc1ccc(C(=O)Nn2c(SCC(=O)N3CCC(C)CC3)nc3ccccc3c2=O)cc1	?	0.67µM*	nt	-79%	0.4µM*
Cc1cccc(Nc2nnc(SCC(=O)Nc3cccnc3Cl)s2)c1	5%	6µM*	11%	-2%	5%
COc1cc(OC)cc(C(=O)N[C@H](C(=O)OCC(=O)c2ccc(F)cc2)C(C)C)c1	1%	11µM*	2%	-1%	-4%
CSCc1nc2scc(-c3ccccc3)c2c(=O)[nH]1	3%	4%	0%	-4%	-1%
COc1ccc(-n2nc3ccc(NC(=O)c4ccc(C#N)cc4F)cc3n2)cc1Cl	nt	-2%	nt	8%	nt
CC(C)=CC(=O)NCCc1ccccc1	nt	13µM*	nt	13µM*	nt
COC(=O)CC(=O)CSc1nc2c(cc1C#N)CCCCC2	?	5.4µM*	?	?	22%
Cc1csc2c(SCC(=O)NNC(=O)C(Cl)Cl)ncnc12	6%	-11%	3%	nt	6%
COc1ccccc1NC(=O)c1cnc(SCC(=O)N2CCOCC2)n(C)c1=O	nt	7.6µM*	nt	nt	nt
Cc1ccc(/C=C/C(=O)Nc2ccccc2C(N)=O)o1	nt	9.5µM*	nt	11µM*	nt
CC(C)[C@H]1C(=O)Nc2ccccc2N1C(=O)N[C@@H](Cc1ccccc1)C(=O)N[C@@H](C(=O)O)c1ccccc1	2%	5%	-8%	nt	2%
COc1ccc2c(c1)sc1ncc(C(=O)NCc3ccc(OC(C)C)cc3)c(=O)n12	nt	4%	nt	-16%	nt
Clc1ccccc1N=C1NN=C(c2cccs2)CS1	?	12µM*	2µM*	8.9µM*	3.2µM*
O=C(Cc1nc2ccccc2[nH]1)c1ccc(Cl)cc1	16%	6µM*	2.5µM*	nt	2.5µM*
CN(CC(=O)NCCc1ccccc1)Cc1ccco1	21µM*	?	26%	nt	?
Cc1occc1C(=O)N/N=C/c1cccc2ccccc12	7.3µM*	5.4µM*	2.2µM*	nt	?
SMILES	ELG1 genotox	FLuc counter	Rab9 promoter act	SMN2 splice up	NPC1 prom act
O=C(O)c1ccccc1C(=O)NCc1ccc2c(c1)OCO2	4%	2%	-12%	nt	-2%
O=C(CSc1nc2ccccc2s1)N/N=C/c1ccc(C(=O)O)cc1	1%	27µM*	-2%	12%	-1%
Nc1c(-c2ccc(Cl)cc2)cnc2c(-c3ccccc3)cnn12	1.6µM*	0.48µM*	1.3µM*	nt	0.32µM*
COCCN(C(=S)Nc1ccc(C)cc1)C(C)c1ccco1 (stereo not drawn)	1%	13µM*	-1%	nt	0%
COC(=O)c1c(N)sc(C(=O)NCCc2ccccc2)c1C	0.23µM*	0.095µM*	?	nt	?
Cc1cc(N2Cc3ccccc3C2)ccc1C=O	5.8µM*	6.7µM*	0.32µM*	nt	?
NC(=O)c1cc2c3ccccc3ccn2c1-c1ccccc1	12µM*	21µM*	-15%	nt	-2%
CCOc1ccc(C(=O)COC(=O)c2cccc(-n3cnnn3)c2)cc1	23%	2.7µM*	?	nt	?
COc1cccc(-c2cncnc2-n2ccnc2)c1	nt	nt	nt	18%	nt
C=C(Nc1ccc(OC)cc1)C(=O)OC	nt	nt	nt	7%	nt
COc1ccc2c(c1)CCc1sc(NC(=O)c3cccc(Br)c3)nc1-2	nt	-13%	nt	nt	nt
Cc1ccc(C(=O)Nc2ncc(Cc3ccc(F)cc3)s2)o1	?	2.7µM*	2.8µM*	11µM*	2.5µM*
Cc1ccc(-c2cc(C(=O)Nc3cccc(S(=O)(=O)N(C)C)c3)c3ccccc3n2)o1	-9%	9.5µM*	16%	nt	-6%
COc1ccc(/C(C)=N/N2CCCCC2)c(O)c1	7%	9.5µM*	18%	nt	5%
CCc1cc2c(=O)[nH]c(-c3ccncc3)nc2s1	6%	?	0%	41%	-2%
